Source: PubChem BioAssay (National Center for Advancing Translational Sciences (NCATS))
Shown are actives, neighbours in structure and some others; about 7.8% of the full set was active somewhere.
HCMV inh: inhibitors of human cytomegalovirus | HFF cells, HCMV-luciferase reporter, 72 h; hits give low values | activity change, negative = inhibition, % at 57.5 µM | 410,000 tested, 4.5% active; in the data active = activity change below about -60%; inconclusive = no clear call, values can overlap the other calls; inactive = above about -39%
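Compounds were evaluated in HFFs infected with an HCMV luciferase reporter virus (MOI 1 PFU/cell). Luciferase in lysates collected 72 h post infection served as the replication measure.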
LASV entry inh: blocks Lassa virus binding to or entry into cells; Lassa virus pseudotype entry inhibition, cell reporter; Potency, µM (top dose mostly 37.9 µM), without a hit: at the highest dose activity change, negative = inhibition, usual class: inhibitors; 300,000 tested, 1.2% active; AID 540256; calls by dose curve; tested in HEK293 cells; also: potency is read from the fitted curve at half-maximal effect; nearly all actives have a fitted effect of over 50% in size
Marburg entry inh: Marburg virus entry inhibition | Marburg virus pseudotyped entry inhibition, cell reporter | Potency, µM (titrated, usually from 37.8 µM), for the others: top-dose activity change, negative = inhibition, most hits filed as inhibitors | AID 540276 | 300,000 tested, 1.8% active; calls by dose curve; tested in HEK293 cells; also: potency is read from the fitted curve at half-maximal effect
Vaccinia mCherry: inhibitors of vaccinia virus infection (mCherry reporter signal); Vaccinia virus mCherry reporter infection, fluorescence; Potency, µM (doses to about 36.5 µM), for inactives: at the top dose activity change, negative = inhibition, usual class: inhibitors; 310,000 tested, 0.63% active; calls by dose curve; tested in A549 cells; also: potency is read from the fitted curve at half-maximal effect; nearly all actives have a fitted effect of over 35% in size
Vaccinia Venus: vaccinia inhibition (Venus reporter); Vaccinia virus Venus reporter expression, fluorescence; Potency, µM (highest dose often 36.5 µM), inactives show at the top dose activity change, negative = inhibition, actives largely listed as inhibitors; 330,000 tested, 0.46% active; AID 720580; calls by dose curve; tested in A549 cells; also: potency is read from the fitted curve at half-maximal effect; nearly all actives have a fitted effect of over 30% in size
HCV inhibitor: HCV inhibition; Huh7.5.1 HCVcc-Cre infection, luciferase reporter, 44 h; Potency, µM (top dose mostly 41.8 µM), for the others: at the top dose activity change, negative = inhibition, hits mostly inhibitors; 340,000 tested, 3.4% active; AID 651820; active = well fitted inhibition curve with a large enough effect; inconclusive = small, poorly fitted or top-dose-only effect, or another doubt; inactive = no such curve, though single readings can be large or run the other way; also: potency is read from the fitted curve at half-maximal effect
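Cells seeded at 1,000/well and cultured 4 h, then compounds added followed by HCVcc-Cre virus (~0.5 moi). After 44 h further culture, luciferase substrate was added, plates held 15 min at room temperature, and luminescence read for 15 sec.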
The depositor's hits bear a star; ! = not confirmed by another sample; [ ] = another dose, or the depositor's remark. % is scaled to controls: 0 for no effect and ±100 for the full control effect.

`Cc1ccnc(Sc2ccc([N+](=O)[O-])cc2[N+](=O)[O-])n1` gave HCMV inh -22.5, LASV entry inh inconclusive, Marburg entry inh 13µM* and HCV inhibitor inconclusive.
`COc1ccc(/C(C)=N/NC(=O)c2nnn(-c3nonc3N)c2-c2cccs2)cc1OC` gave HCMV inh active, LASV entry inh -8.5%[46.1 µM], Marburg entry inh 4.3%[46.1 µM], Vaccinia mCherry -13.9%, Vaccinia Venus -7.1% and HCV inhibitor inconclusive.
`NC(=O)C1CCN(S(=O)(=O)c2cc3c(cc2Cl)NC(=O)CO3)CC1` gave HCMV inh inconclusive, LASV entry inh -0.1%[46.1 µM], Vaccinia mCherry -6.7% and Vaccinia Venus -0.3%.
Screening C#CCN1C(=O)[C@]2(O[C@H](COc3ccccc3)CC3=C2CCC3)c2ccccc21 returned LASV entry inh inconclusive and Marburg entry inh -41.4%[14.2 µM].
Screening O=C(/C=C/c1ccc(O)c(O)c1)OC(Cc1ccc(O)c(O)c1)C(=O)O (stereo not given) returned HCMV inh -28.7, Vaccinia mCherry 0.7%, Vaccinia Venus -4.6% and HCV inhibitor 10µM*.
For COC(=O)[C@@H]1CCCN1Cc1ccc2c(c1)CN(Cc1ccccc1F)CCO2 the results were Vaccinia mCherry -9.6% and Vaccinia Venus 2.9%.
Cc1cc(C)nc(S[C@H]2C[C@@H](C(=O)N3CCN(c4ccccc4F)CC3)N(Cc3ccccc3F)C2)n1 was read as Vaccinia mCherry -8.1% and Vaccinia Venus 0.0%.
For COc1ccc(NC(=O)N(Cc2cc3cc(C)ccc3[nH]c2=O)CC2CCCO2)cc1 (stereo not given) the results were HCMV inh 6.4 and HCV inhibitor inconclusive.
Screening COc1cc(CNCc2cc3cc(C)ccc3nc2-c2ccc(F)cc2)cc(OC)c1OC returned Vaccinia mCherry -5.3% and Vaccinia Venus 1.9%.
Screening Cc1ccc2[nH]c(=O)c(CN(Cc3ccco3)S(=O)(=O)c3c(C)ccc4nsnc34)cc2c1 returned HCMV inh -3.1, LASV entry inh inconclusive, Marburg entry inh inconclusive, Vaccinia mCherry -2.1%, Vaccinia Venus -22.2% and HCV inhibitor 7.08µM*!.
For Cc1cc(/C=C2\SC(=O)N(C)C2=O)c(C)n1-c1ccc(S(N)(=O)=O)cc1 the results were HCMV inh -32.6 and HCV inhibitor -19.6%.
`COc1ccc(C(=O)NCC(c2cccs2)S(=O)(=O)c2ccc(F)c(C)c2)cc1` (stereo not given) gave HCMV inh 6.0, LASV entry inh 7.3%[46.1 µM], Vaccinia mCherry 2.8% and Vaccinia Venus -4.5%.
CC(C)(C)c1ccc(C(=O)NNC(=S)NCc2ccco2)cc1 was read as HCMV inh 38.8, LASV entry inh inconclusive, Marburg entry inh inconclusive, Vaccinia mCherry -17.5%, Vaccinia Venus -8.2% and HCV inhibitor 17.7%.
Cc1ccc(CSCCC(=O)N2CCN(c3ccc(F)cc3)CC2)cc1 was read as HCMV inh inconclusive, LASV entry inh inconclusive, Vaccinia mCherry -15.7% and Vaccinia Venus -9.6%.
Cc1ccc(-n2nnnc2-c2cnn(-c3cccc(F)c3)c2C(F)(F)F)cc1 was read as HCMV inh -75.3*, LASV entry inh inconclusive, Marburg entry inh inconclusive and HCV inhibitor inconclusive.
For COc1ccc(-c2cn3nc(N4CCCC(C(=O)Nc5cc(C)ccc5C)C4)sc3n2)cc1 (stereo not given) the results were HCMV inh 0.0, LASV entry inh 37.9%[46.1 µM], Vaccinia mCherry -9.8% and Vaccinia Venus -16.3%.
For COc1ccc(-c2csc(N(CCCN3CCOCC3)C(=O)c3ccco3)n2)cc1 the results were HCMV inh 24.4, LASV entry inh inconclusive, Marburg entry inh inconclusive and HCV inhibitor 10µM*.
C=C(C(=O)c1ccccc1)C(C)C(=C)C(=O)c1ccccc1 was read as HCMV inh -99.9*, LASV entry inh 17.8µM*, Marburg entry inh 7.94µM*, Vaccinia mCherry inconclusive, Vaccinia Venus inconclusive and HCV inhibitor 14.1µM*.
For COc1ccc(-c2csc(NC(=O)c3ccccc3NS(=O)(=O)c3ccc(F)c(F)c3)n2)cc1 the results were HCMV inh -99.7*, LASV entry inh 3.66µM*, Marburg entry inh 2.31µM*, Vaccinia mCherry inconclusive, Vaccinia Venus inconclusive and HCV inhibitor 2.82µM*.
CC(=O)c1cccc(Oc2cc(NN3CCCCC3)c([N+](=O)[O-])cc2[N+](=O)[O-])c1 was read as HCMV inh -36.8, Vaccinia mCherry inconclusive, Vaccinia Venus inconclusive and HCV inhibitor 8.91µM*.
O=[N+]([O-])c1ccc(C=Nc2ccc(Cl)c([N+](=O)[O-])c2)s1 was read as HCMV inh -98.6*.
`COc1cccc(C2c3c(C)nn(-c4ccc([N+](=O)[O-])cc4)c3N=C3C(=O)Nc4ccccc4N32)c1` (stereo not given) gave HCMV inh -21.0, LASV entry inh inconclusive, Marburg entry inh -1.9%[46.1 µM], Vaccinia mCherry 2.9%, Vaccinia Venus -3.3% and HCV inhibitor inconclusive.
For COc1ccc(NC(=O)c2oc3ccc4c(c3c2C)C(=O)CC(C)(C)O4)cc1OC the results were HCMV inh 69.5, LASV entry inh -22.1%[46.1 µM], Vaccinia mCherry -17.5% and Vaccinia Venus -4.5%.
`Cc1ccc(N(C(=O)c2csnn2)C(C(=O)NC2CCCCC2)c2ccccn2)c(C)c1` (stereo not given) gave HCMV inh -62.0*, LASV entry inh -9.2%, Marburg entry inh -4.1%[46.1 µM], Vaccinia mCherry inactive, Vaccinia Venus 2.1% and HCV inhibitor -5.8%.
CCOc1ccc(C(=O)/C=C/c2cn(CN3CCN(C)CC3)c3ccccc23)cc1 was read as HCMV inh 1.6, LASV entry inh -5.0%, Marburg entry inh -24.9%, Vaccinia mCherry -19.5%, Vaccinia Venus -23.3% and HCV inhibitor inconclusive.
`O=C(CN1CCCC1c1cccs1)Nc1cc(S(=O)(=O)N2CCCCC2)ccc1Cl` (stereo not given) gave HCMV inh inconclusive and HCV inhibitor 5.01µM*.
For Cc1nc(Nc2ccncc2)c2oc3ccccc3c2n1 the results were HCMV inh -98.3*, LASV entry inh 28.1%, Marburg entry inh inconclusive and HCV inhibitor 8.91µM*.
For CN(C)c1ccc(NC(=O)/C=C/c2c(Cl)cccc2Cl)cc1 the results were HCMV inh inconclusive, LASV entry inh inconclusive, Marburg entry inh inconclusive, Vaccinia mCherry 28.2µM*, Vaccinia Venus 6.3% and HCV inhibitor inconclusive.
S=C(Nc1ccccc1)Nc1nccs1 was read as HCMV inh -18.6, LASV entry inh 14.6µM*, Marburg entry inh 14.1µM*, Vaccinia mCherry -4.8%, Vaccinia Venus -25.4% and HCV inhibitor inconclusive.
CCN1C(=O)c2ccccc2S(=O)c2ccc(C(=O)N3CCN(c4cccc(C)c4)C(C)C3)cc21 (stereo not given) was read as HCMV inh -27.3, LASV entry inh inconclusive, Marburg entry inh -4.7%[46.1 µM], Vaccinia mCherry -25.6% and Vaccinia Venus -16.4%.
CN1C2CCC1/C(=C\c1ccccc1)C(=O)/C2=C\c1ccccc1 was read as HCMV inh -66.1*, LASV entry inh inconclusive, Marburg entry inh 14.6µM* and HCV inhibitor 12.6µM*.
